Inconclusive results are not listed. Unmarked numbers belong to inactive results. Calls follow the shape of the dose curve; as a rule, active = well fitted inhibition curve with a large enough effect; inconclusive = small, poorly fitted or top-dose-only effect; inactive = flat fitted curve, though single readings scatter. Square brackets hold non-standard residues; d marks the D form. Peptide text beside a SMILES is read from it. dPhe(4-Cl) = N[C@H](Cc1ccc(Cl)cc1)C(=O)O; d2Nal = N[C@H](Cc1ccc2ccccc2c1)C(=O)O; dCit = NC(=O)NCCC[C@@H](N)C(=O)O; d3Pal = N[C@H](Cc1cccnc1)C(=O)O
Target: Aldehyde dehydrogenase, mitochondrial (Homo sapiens) (UniProt P05091)
Experiment: qHTS for Inhibitors of the Aldehyde Dehydrogenase Family (ALDH2) Primary screen (AID 2061308);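 also: plate controls were vehicle for no effect and reference inhibitor for full effect; nearly all actives have a fitted effect of over 55% in size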
Conditions: ALDH2 enzyme inhibition qHTS, 1536-well; series mostly up to 56 µM; activity change, negative = inhibition: at the top concentration

| Compound | activity change, negative = inhibition |
| --- | --- |
| O=c1[nH]c2ccc(C#CCN3CCC(Cc4ccccc4)CC3)cc2[nH]1 | 10.6% |
| O=C(O)[C@H]1Cc2ccccc2CN1 | 6.47% [at 5.59 µM] |
| COc1cc(-c2ccc(O)cc2)c(OC)c(O)c1C1=CC(=O)OC1CC(=O)O (stereo unspecified) | -15.9% |
| COc1ncc2cc(C(=O)Nc3cc(C(=O)NCc4cccc(Cl)c4)ccc3Cl)c(=O)[nH]c2n1 | -3.44% |
| CC1(C)CC[C@]2(C(=O)O[C@@H]3O[C@H](CO)[C@@H](O)[C@H](O)[C@H]3O)CC[C@]3(C)C(=CCC4[C@@]5(C)C[C@@H](O)[C@H](O)C(CO)(CO)C5CC[C@]43C)C2[C@@H]1O (stereo partly specified) | 24.2% [at 16.9 µM] |
| C=C(C)[C@H]1CC[C@]2(C(=O)O)CC[C@]3(C)C(CCC4[C@@]5(C)CCC(=O)C(C)(C)C5CC[C@]43C)C12 (stereo partly specified) | -8.67% [at 28 µM] |
| O=C(CC1C(=O)Nc2ccccc21)OC[C@H]1O[C@@H](OCCc2ccc(O)cc2)[C@H](O)[C@@H](O)[C@@H]1O (stereo partly specified) | 0.059% [at 28 µM] |
| C=C1CCC2[C@@](C)(C=O)CCC[C@]2(C)[C@H]1CC/C(C)=C/CO (stereo partly specified) | -2.6% |
| CC1(C(=O)O)CCCC2(C)C3=CCC4CC3(CCC12)CC4CO (stereo unspecified) | -1.76% |
| N#Cc1cccc(-c2nc(-c3cccnc3)no2)c1 | 16.2% [at 28 µM] |
| CC(C)=CCC/C(C)=C/CO[C@@H]1O[C@H](CO)[C@@H](OC(=O)/C=C/c2ccc(O)cc2)[C@H](O[C@@H]2O[C@@H](C)[C@H](O)[C@@H](O)[C@H]2O)[C@H]1O | 5.05% [at 16.9 µM] |
| CC(C)C1NC(=O)C2CCCN2C1=O (stereo unspecified) | -1.85% |
| CC(=O)N[C@H](Cc1ccc2ccccc2c1)C(=O)N[C@H](Cc1ccc(Cl)cc1)C(=O)N[C@H](Cc1cccnc1)C(=O)N[C@@H](CO)C(=O)N[C@@H](Cc1ccc(O)cc1)C(=O)N[C@H](CCCNC(N)=O)C(=O)N[C@@H](CC(C)C)C(=O)N[C@@H](CCCN=C(N)N)C(=O)N1CCC[C@H]1C(=O)N[C@H](C)C(N)=O (Ac-[d2Nal][dPhe(4-Cl)][d3Pal]SY[dCit]LRP[dA]-NH2) | 5.8% [at 16.9 µM] |
| C[C@]1(OC(=O)/C=C\c2ccc(O)cc2)C[C@@H](O)[C@]2(O)C=CO[C@@H](O[C@@H]3O[C@H](CO)[C@@H](O)[C@H](O)[C@H]3O)C12 (stereo partly specified) | -1.51% [at 28 µM] |
| C[C@]1(CO)CN(c2cc(C(=O)Nc3ccc4c(c3)-c3c(c(C(N)=O)nn3-c3ccc(F)cc3)CC4)c(Cl)cn2)C[C@@]1(C)CO | 2.9% |
| CC(=O)C=C=C1C(C)(C)CC(O)CC1(C)O[C@@H]1O[C@H](CO[C@H]2OC[C@](O)(CO)[C@H]2O)[C@@H](O)[C@H](O)[C@H]1O (stereo partly specified) | -4.31% [at 28 µM] |
| CC1(C)CC2C3=CCC4C5(C)CCC(OC6OC(C(=O)O)C(O)C(O)C6OC6OC(CO)C(O)C(O)C6OC6OC(CO)C(O)C(O)C6O)C(C)(CO)C5CCC4(C)C3(C)CCC2(C)C(OC2OCC(O)C(OC3OC(CO)C(O)C(O)C3O)C2O)C1O (stereo unspecified) | 5.84% [at 11.2 µM] |
| COc1ccc(/C=C/C(=O)O[C@@H]2[C@@H](O[C@@H]3O[C@H](CO)[C@@H](O)[C@H](O)[C@H]3O)[C@@H](O)[C@H](O[C@H]3C4C=CO[C@@H](O[C@@H]5O[C@H](CO)[C@@H](O)[C@H](O)[C@H]5O)C4[C@@]4(CO)O[C@@H]34)O[C@H]2C)cc1 (stereo partly specified) | 14.4% [at 16.9 µM] |
| CCC(C)C(=O)OC1CC(O)C23C4OCC5(C(O)CC2C1(C)C(O)O4)C3C(=O)C(O)C1(C)C(O)(c2ccoc2)CC2OC251 (stereo unspecified) | 9.74% [at 16.9 µM] |
| O=C(O[C@@H]1O[C@H](CO)[C@@H](O)[C@H](O)[C@H]1O)c1ccccc1 | -2.88% |
| CC1(C)CCCC2(C)c3c4c(c(=O)oc(=O)c3=CCC12)=CCC1C(C)(C)CCCC41C (stereo unspecified) | 8.91% [at 28 µM] |
| C=CCc1ccc(O[C@@H]2O[C@H](CO)[C@@H](O)[C@H](O)[C@H]2O)c(O[C@@H]2O[C@H](CO)[C@@H](O)[C@H](O)[C@H]2O)c1 | 2.83% [at 28 µM] |
| O=C(O)Cc1cn(C2OCC(O)C(O)C2O[C@@H]2O[C@H](CO)[C@@H](O)[C@H](O)[C@H]2O)c2ccccc12 (stereo partly specified) | 4.2% [at 28 µM] |
| CC[C@H]1OC(=O)[C@H](C)[C@@H](OC2C[C@@](C)(OC)[C@@H](O)[C@H](C)O2)[C@H](C)[C@@H](OC2O[C@H](C)C[C@H](NC)[C@H]2O)[C@](C)(O)C[C@@H](C)CN(C)[C@H](C)[C@@H](O)[C@]1(C)O (stereo partly specified) | 9.53% |
| COc1c(C)c(OCC(O)C(C)(C)O)cc2c1CNC2=O (stereo unspecified) | 5.57% |
| CC1=C2C(=O)C=C(CO[C@@H]3O[C@H](CO)[C@@H](O)[C@H](O)[C@H]3O)[C@@H]2[C@H]2OC(=O)[C@H](C)[C@@H]2CC1 | -2.23% [at 28 µM] |

Source: PubChem BioAssay (NCATS)
